In paper PMC7862700, “An all-to-all approach to the identification of sequence-specific readers for epigenetic DNA modifications on cytosine”:

Tests used:
Experiment in all cases: DAPPL (digital affinity profiling via proximity ligation, sequencing); 10 mM Tris-HCl pH 7.5, 50 mM NaCl, 1 mM DTT, 4% glycerol, room temperature, 30 min; GST-TFs on glutathione beads, 16-mer random dsDNA library, 0.1% formaldehyde crosslink after washing; high values mean tight binding
[1] = biological target: T1, FLI1 (Homo sapiens, UniProt Q01543 1-452); conditions: protein: recombinant; tags: N-terminal GST; dsDNA, one strand shown
T1 sequence: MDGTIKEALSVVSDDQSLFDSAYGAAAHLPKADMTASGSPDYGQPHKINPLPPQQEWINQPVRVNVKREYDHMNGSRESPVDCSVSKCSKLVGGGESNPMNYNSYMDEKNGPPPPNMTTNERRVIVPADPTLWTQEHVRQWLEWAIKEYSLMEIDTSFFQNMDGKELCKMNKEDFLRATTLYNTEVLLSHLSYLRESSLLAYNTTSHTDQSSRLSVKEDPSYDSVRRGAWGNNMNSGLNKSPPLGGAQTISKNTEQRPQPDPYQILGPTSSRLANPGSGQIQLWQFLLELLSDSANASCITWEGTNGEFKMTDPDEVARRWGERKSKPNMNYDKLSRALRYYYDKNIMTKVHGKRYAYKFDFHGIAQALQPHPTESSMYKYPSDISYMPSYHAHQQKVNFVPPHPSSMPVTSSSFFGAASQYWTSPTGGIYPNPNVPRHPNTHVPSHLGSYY
Summary of the method: (§1)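 Sequencing on an Illumina NextSeq500 followed washing, crosslinking with 0.1% formaldehyde, proximity ligation (BsaI/T4 ligase, 1 h, 37 °C) and PCR amplification of pools that had been incubated for 30 min at room temperature with 200 nmole of a random double-stranded 16-mer DNA library in Tris/NaCl/DTT/glycerol buffer. Each pool held DNA-barcoded human transcription factors, expressed in yeast as GST fusions and captured on glutathione beads, plus a tag-only sample. Binding signal is a hexamer's read frequency for a factor divided by its frequency in the tag-only sample.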

[2] = biological target: T2, ELK1 (Homo sapiens, UniProt P19419 1-428); conditions: protein: recombinant; tags: N-terminal GST; dsDNA, one strand shown
T2 sequence: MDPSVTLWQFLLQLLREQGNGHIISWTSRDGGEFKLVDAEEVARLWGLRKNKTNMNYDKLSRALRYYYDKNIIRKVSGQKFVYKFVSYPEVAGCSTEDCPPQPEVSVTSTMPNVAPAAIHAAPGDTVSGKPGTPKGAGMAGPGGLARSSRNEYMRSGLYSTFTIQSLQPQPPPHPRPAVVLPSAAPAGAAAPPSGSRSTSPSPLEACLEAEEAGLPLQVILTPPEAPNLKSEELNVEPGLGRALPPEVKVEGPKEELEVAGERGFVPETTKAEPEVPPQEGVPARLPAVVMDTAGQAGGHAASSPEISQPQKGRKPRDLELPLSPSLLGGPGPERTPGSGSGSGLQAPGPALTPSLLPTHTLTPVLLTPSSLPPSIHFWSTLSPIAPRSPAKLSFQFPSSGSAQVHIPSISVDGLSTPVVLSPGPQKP
Summary of the method: as §1

[3] = biological target: T3, GABPA (Homo sapiens, UniProt Q06546 1-454); conditions: protein: recombinant; tags: N-terminal GST; dsDNA, one strand shown
T3 sequence: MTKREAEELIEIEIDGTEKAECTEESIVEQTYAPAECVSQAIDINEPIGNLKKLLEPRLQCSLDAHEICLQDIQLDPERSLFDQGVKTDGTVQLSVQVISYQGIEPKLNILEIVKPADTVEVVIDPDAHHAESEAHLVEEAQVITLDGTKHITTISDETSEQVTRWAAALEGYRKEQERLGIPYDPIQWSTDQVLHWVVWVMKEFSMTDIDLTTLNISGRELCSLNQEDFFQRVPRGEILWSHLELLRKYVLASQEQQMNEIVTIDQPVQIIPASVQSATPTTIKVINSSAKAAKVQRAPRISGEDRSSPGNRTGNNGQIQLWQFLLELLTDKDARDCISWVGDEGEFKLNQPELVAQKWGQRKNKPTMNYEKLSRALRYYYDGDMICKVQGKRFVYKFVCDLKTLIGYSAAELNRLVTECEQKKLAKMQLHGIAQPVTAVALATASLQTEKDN
Summary of the method: as §1

[4] = biological target: T4, ERG (Homo sapiens, UniProt P11308 1-479); conditions: protein: recombinant; tags: N-terminal GST; dsDNA, one strand shown
T4 sequence: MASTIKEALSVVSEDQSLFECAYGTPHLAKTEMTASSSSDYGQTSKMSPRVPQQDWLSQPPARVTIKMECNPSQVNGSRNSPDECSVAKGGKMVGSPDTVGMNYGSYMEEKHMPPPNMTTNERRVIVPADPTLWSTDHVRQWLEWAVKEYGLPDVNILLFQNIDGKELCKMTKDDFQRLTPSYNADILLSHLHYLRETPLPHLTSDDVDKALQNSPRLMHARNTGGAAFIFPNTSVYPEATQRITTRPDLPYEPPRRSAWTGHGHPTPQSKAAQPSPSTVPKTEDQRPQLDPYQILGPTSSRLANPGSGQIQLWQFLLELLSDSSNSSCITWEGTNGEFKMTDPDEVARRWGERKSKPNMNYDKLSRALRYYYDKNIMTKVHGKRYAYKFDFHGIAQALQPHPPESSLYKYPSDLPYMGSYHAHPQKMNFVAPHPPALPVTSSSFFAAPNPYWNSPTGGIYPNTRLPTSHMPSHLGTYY
Summary of the method: as §1

[5] = biological target: ELF1 (Homo sapiens, UniProt P32519 1-619); conditions: protein: recombinant; tags: N-terminal GST; dsDNA, one strand shown
ELF1, sequence (P32519 whole entry): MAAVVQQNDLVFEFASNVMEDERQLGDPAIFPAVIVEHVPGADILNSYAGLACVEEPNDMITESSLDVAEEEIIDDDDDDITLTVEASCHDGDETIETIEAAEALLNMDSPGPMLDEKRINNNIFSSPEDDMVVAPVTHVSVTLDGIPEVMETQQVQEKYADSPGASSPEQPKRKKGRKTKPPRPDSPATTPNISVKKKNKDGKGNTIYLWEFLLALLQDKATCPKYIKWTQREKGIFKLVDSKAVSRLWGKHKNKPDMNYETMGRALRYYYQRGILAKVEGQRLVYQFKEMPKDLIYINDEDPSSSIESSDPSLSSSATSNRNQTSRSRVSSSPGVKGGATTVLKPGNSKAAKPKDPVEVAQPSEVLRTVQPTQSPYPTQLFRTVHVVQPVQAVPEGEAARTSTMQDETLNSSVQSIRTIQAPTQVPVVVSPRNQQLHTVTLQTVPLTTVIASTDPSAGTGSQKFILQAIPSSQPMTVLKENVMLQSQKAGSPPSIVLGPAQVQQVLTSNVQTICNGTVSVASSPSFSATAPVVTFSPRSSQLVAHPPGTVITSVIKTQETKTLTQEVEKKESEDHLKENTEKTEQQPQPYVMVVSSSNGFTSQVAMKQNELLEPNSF
Summary of the method: as §1

[6] = biological target: T5, EHF (Homo sapiens, UniProt Q9NZC4 1-300); conditions: protein: recombinant; tags: N-terminal GST; dsDNA, one strand shown
T5 sequence: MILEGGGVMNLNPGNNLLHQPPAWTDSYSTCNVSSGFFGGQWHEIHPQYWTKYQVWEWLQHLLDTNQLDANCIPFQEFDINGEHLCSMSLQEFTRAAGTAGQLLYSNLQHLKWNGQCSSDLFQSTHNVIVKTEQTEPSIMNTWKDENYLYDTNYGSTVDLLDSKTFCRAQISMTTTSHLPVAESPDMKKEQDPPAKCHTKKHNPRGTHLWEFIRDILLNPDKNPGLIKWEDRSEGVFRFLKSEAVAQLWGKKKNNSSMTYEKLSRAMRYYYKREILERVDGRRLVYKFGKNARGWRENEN
Summary of the method: as §1

[7] = biological target: SPI1 (Homo sapiens, UniProt P17947 1-270); conditions: protein: recombinant; tags: N-terminal GST; dsDNA, one strand shown
Summary of the method: as §1

[8] = biological target: SPIB (Homo sapiens, UniProt Q01892 1-262); conditions: protein: recombinant; tags: N-terminal GST; dsDNA, one strand shown
SPIB, sequence (Q01892 whole entry): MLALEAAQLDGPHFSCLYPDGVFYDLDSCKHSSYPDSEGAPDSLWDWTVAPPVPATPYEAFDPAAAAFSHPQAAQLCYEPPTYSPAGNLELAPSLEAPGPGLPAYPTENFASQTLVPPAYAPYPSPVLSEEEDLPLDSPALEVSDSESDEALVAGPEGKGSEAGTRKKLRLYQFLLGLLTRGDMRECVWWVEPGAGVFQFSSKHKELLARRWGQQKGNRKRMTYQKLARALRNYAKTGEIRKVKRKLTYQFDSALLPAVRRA
Summary of the method: as §1

[9] = biological target: T6, ELK3 (Homo sapiens, UniProt P41970 1-407); conditions: protein: recombinant; tags: N-terminal GST; dsDNA, one strand shown
T6 sequence: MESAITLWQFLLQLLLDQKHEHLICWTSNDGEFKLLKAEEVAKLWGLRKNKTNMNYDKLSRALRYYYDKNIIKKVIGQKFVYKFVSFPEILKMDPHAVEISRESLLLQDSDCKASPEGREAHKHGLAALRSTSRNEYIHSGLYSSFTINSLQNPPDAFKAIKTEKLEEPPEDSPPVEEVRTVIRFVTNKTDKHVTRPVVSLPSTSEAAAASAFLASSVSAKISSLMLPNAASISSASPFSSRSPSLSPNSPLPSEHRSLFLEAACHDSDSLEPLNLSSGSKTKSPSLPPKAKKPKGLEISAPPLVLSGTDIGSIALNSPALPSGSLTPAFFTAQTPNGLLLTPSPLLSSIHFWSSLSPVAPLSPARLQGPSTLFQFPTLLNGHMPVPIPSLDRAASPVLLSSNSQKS
Summary of the method: as §1

[10] = biological target: T7, FEV (Homo sapiens, UniProt Q99581 1-238); conditions: protein: recombinant; tags: N-terminal GST; dsDNA, one strand shown
T7 sequence: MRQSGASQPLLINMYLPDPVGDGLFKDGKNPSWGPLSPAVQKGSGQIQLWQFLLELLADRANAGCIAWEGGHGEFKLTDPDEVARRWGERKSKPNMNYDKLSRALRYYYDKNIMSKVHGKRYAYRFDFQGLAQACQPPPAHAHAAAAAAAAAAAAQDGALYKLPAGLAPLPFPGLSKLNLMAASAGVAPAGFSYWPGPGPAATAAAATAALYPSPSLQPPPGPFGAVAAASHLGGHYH
Summary of the method: as §1

[11] = biological target: ETV5 (Homo sapiens, UniProt P41161 1-510); conditions: protein: recombinant; tags: N-terminal GST; dsDNA, one strand shown
ETV5, sequence (P41161 whole entry): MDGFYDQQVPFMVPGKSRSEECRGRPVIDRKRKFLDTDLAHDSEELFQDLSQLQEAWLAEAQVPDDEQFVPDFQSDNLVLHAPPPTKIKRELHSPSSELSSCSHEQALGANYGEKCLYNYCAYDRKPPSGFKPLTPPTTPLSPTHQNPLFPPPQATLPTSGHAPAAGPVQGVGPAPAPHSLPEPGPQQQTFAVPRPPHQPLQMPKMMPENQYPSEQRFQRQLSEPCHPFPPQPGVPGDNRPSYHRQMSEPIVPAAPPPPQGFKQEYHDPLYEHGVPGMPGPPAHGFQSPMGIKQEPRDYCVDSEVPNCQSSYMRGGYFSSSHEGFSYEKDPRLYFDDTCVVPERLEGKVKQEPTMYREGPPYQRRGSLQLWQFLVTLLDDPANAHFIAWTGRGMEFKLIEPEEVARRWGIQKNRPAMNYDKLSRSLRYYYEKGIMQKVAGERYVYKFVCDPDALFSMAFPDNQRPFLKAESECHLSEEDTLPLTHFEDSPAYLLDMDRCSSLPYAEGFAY
Summary of the method: as §1

[12] = biological target: HSF1 (Homo sapiens, UniProt Q00613 1-529); conditions: protein: recombinant; tags: N-terminal GST; chain copies: 3; dsDNA, one strand shown
HSF1, sequence (Q00613 whole entry): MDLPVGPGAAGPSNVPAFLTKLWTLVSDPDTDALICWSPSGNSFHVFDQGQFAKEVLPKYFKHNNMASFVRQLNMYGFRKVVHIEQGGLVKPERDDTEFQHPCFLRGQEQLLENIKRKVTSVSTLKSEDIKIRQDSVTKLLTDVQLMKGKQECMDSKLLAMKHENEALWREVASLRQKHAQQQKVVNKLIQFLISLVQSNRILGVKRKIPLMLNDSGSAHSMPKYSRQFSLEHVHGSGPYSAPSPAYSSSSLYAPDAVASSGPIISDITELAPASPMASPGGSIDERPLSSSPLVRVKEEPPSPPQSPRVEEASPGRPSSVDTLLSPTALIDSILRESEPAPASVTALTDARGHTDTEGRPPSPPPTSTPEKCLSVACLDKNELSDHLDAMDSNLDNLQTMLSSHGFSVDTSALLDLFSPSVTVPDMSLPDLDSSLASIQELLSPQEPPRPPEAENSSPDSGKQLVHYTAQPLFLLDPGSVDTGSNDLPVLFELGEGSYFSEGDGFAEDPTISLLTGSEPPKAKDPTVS
Summary of the method: as §1

[13] = biological target: T8, SPIC (Homo sapiens, UniProt Q8N5J4 1-248); conditions: protein: recombinant; tags: N-terminal GST; dsDNA, one strand shown
T8 sequence: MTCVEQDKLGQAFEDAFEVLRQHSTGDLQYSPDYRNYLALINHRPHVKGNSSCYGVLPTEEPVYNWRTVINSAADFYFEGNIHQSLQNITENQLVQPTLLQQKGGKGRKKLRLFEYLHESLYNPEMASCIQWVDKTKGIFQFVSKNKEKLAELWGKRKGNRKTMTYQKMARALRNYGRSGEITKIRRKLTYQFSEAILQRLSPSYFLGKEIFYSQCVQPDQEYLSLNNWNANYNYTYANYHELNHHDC
Summary of the method: as §1

[14] = biological target: ELF4 (Homo sapiens, UniProt Q99607 1-663); conditions: protein: recombinant; tags: N-terminal GST; dsDNA, one strand shown
ELF4, sequence (Q99607 whole entry): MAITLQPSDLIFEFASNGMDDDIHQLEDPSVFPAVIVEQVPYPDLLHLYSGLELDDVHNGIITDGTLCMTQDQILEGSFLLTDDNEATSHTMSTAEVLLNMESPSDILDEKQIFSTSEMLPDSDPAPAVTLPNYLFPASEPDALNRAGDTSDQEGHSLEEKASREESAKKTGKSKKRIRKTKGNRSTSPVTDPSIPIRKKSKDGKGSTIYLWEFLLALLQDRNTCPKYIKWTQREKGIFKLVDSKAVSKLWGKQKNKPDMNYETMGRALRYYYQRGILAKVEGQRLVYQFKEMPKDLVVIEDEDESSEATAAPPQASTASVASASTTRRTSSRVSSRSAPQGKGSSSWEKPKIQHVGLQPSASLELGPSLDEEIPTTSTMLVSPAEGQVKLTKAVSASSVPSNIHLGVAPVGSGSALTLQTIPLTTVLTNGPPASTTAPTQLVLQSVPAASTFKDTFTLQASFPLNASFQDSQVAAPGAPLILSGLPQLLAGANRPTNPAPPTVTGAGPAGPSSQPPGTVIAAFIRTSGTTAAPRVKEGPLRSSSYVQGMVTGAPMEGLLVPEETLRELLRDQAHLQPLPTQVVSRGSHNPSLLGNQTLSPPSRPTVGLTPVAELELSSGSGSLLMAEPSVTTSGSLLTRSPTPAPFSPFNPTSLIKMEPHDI
Summary of the method: as §1

[15] = biological target: T9, ELK4 (Homo sapiens, UniProt P28324-2 1-405); conditions: protein: recombinant; tags: N-terminal GST; dsDNA, one strand shown
T9 sequence: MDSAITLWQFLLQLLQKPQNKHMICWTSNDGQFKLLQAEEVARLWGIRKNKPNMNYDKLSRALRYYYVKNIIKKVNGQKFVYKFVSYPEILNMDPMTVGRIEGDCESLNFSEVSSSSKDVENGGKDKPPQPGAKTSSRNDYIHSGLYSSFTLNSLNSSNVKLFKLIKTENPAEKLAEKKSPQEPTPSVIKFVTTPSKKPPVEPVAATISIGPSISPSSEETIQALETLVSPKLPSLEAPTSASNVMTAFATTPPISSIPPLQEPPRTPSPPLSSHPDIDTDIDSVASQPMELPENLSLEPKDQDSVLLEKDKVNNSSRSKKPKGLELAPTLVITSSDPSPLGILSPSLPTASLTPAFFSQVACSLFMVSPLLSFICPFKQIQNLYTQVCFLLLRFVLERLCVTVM
Summary of the method: as §1

[16] = biological target: T10, ETV2 (Homo sapiens, UniProt O00321 1-342); conditions: protein: recombinant; tags: N-terminal GST; dsDNA, one strand shown
T10 sequence: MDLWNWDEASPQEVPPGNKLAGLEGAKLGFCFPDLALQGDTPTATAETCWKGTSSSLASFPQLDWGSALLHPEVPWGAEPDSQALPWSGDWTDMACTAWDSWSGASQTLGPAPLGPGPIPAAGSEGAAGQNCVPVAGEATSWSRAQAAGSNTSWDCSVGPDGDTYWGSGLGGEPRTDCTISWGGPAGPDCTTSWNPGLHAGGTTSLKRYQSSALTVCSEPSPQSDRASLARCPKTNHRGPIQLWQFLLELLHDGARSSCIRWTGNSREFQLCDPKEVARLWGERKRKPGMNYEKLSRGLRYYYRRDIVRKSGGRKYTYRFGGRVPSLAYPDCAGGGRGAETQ
Summary of the method: as §1

[17] = biological target: T11, ELF3 (Homo sapiens, UniProt P78545 1-371); conditions: protein: recombinant; tags: N-terminal GST; dsDNA, one strand shown
T11 sequence: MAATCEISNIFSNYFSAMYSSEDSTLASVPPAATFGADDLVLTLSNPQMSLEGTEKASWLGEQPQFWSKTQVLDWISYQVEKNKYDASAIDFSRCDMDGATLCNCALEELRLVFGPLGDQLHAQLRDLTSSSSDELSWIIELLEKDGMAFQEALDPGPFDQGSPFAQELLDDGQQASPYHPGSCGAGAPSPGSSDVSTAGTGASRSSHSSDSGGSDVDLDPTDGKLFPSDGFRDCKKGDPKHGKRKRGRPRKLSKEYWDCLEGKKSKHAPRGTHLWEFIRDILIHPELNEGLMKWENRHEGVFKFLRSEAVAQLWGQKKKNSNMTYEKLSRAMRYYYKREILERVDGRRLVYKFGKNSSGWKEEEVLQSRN
Summary of the method: as §1

[18] = biological target: CRX (Homo sapiens, UniProt O43186 1-299); conditions: protein: recombinant; tags: N-terminal GST; dsDNA, one strand shown
CRX, sequence (O43186 whole entry): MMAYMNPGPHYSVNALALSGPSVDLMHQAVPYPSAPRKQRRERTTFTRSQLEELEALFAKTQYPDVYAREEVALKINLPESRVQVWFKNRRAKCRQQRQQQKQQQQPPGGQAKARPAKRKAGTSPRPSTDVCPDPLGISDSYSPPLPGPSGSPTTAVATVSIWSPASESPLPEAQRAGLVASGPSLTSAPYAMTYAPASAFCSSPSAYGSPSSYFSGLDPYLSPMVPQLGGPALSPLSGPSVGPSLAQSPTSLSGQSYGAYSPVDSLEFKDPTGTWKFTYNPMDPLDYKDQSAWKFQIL
Summary of the method: as §1

[19] = biological target: ETV1 (Homo sapiens, UniProt P50549 1-477); conditions: protein: recombinant; tags: N-terminal GST; dsDNA, one strand shown
ETV1, sequence (P50549 whole entry): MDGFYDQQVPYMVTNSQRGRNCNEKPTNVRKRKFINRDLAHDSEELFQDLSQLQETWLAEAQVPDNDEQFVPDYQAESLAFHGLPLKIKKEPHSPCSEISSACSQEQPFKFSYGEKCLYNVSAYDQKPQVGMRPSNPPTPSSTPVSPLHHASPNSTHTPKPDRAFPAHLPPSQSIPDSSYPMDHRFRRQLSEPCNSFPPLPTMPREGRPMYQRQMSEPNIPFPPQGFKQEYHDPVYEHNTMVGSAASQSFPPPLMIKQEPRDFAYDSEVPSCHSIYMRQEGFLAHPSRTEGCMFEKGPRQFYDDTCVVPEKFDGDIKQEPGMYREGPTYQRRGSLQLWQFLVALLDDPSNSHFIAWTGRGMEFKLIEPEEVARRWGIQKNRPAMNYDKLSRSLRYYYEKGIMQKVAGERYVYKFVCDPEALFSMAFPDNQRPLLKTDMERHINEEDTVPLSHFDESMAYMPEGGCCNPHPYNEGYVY
Summary of the method: as §1

Sequence: ACTCCG
- binding signal [1]: 1.48 fold enrichment (6-mer frequency, TF over GST control)
- binding signal [2]: 1.5 fold enrichment (6-mer frequency, TF over GST control)
- binding signal [3]: 1.58 fold enrichment (6-mer frequency, TF over GST control)
- binding signal [4]: 1.43 fold enrichment (6-mer frequency, TF over GST control)
- binding signal [5]: 1.48 fold enrichment (6-mer frequency, TF over GST control)
- binding signal [6]: 1.42 fold enrichment (6-mer frequency, TF over GST control)
- binding signal [7]: 1.45 fold enrichment (6-mer frequency, TF over GST control)
- binding signal [8]: 1.44 fold enrichment (6-mer frequency, TF over GST control)
- binding signal [9]: 1.56 fold enrichment (6-mer frequency, TF over GST control)
- binding signal [10]: 1.49 fold enrichment (6-mer frequency, TF over GST control)
- binding signal [11]: 1.44 fold enrichment (6-mer frequency, TF over GST control)
- binding signal [12]: 1.16 fold enrichment (6-mer frequency, TF over GST control)
- binding signal [13]: 1.35 fold enrichment (6-mer frequency, TF over GST control)
- binding signal [14]: 1.58 fold enrichment (6-mer frequency, TF over GST control)
- binding signal [15]: 1.4 fold enrichment (6-mer frequency, TF over GST control)
- binding signal [16]: 1.4 fold enrichment (6-mer frequency, TF over GST control)
- binding signal [17]: 1.33 fold enrichment (6-mer frequency, TF over GST control)
- binding signal [18]: 1.04 fold enrichment (6-mer frequency, TF over GST control)
- binding signal [19]: 1.47 fold enrichment (6-mer frequency, TF over GST control)
